Source: PubChem BioAssay (National Center for Advancing Translational Sciences (NCATS))
MCF10A rereplic: induces DNA re-replication in MCF 10a normal breast cells. Potency, µM (series often up to 46.1 µM), without a hit: at the top dose activity, positive = re-replication, usual class: activators. MCF 10A DNA re-replication, Hoechst nuclear intensity, 48 h. actives 2.9% (n = 350,000); also: % of control where 0% means no effect; nearly all actives have a fitted effect of over 50% in size
SW480 rerep: DNA re-replication induction in SW480 cells; Potency, µM (highest dose often 46.1 µM), without a hit: at the highest dose re-replication activation, actives largely listed as activators; SW480 DNA re-replication, Hoechst DNA content imaging, 48 h; actives 1.8% (n = 340,000); also: % of control where 0% means no effect; nearly all actives have a fitted effect of over 55% in size
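Treated cells incubate 48 hr (37 C, 5% CO2), are stained 40 min with Hoechst, and nuclear fluorescence is enumerated; a rise in nuclei with high DNA signal marks re-replication.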
KB-3-1 tox: KB-3-1 parental cell cytotoxicity. KB-3-1 viability, CellTiter-Glo ATP luminescence, 72 h. Potency, µM (titrated, usually from 46.1 µM), most hits filed as cytotoxic. actives 1.4% (n = 400,000). AID 1347075; also: % is scaled to controls: 0 for no effect and ±100 for the full control effect; nearly all actives have a fitted effect of over 60% in size
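Screening of KB-3-1 cells (DMEM, 10% FBS, phenol-red free) ran from lowest to highest compound concentration; after 72 h at 37 °C viability was read luminescently and curves fitted.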
ELG1 repair inh: ELG1-dependent DNA repair inhibition. HEK293T ELG1-luciferase reporter, luminescence, 16 h; DNA damage induced by 5-fluorouridine. Potency, µM (doses to about 46.1 µM), without a hit: at the top dose activity change, negative = inhibition, most hits filed as inhibitors. actives 2.3% (n = 330,000). AID 504467; also: % is scaled to controls: 0 for no effect and ±100 for the full control effect; nearly all actives have a fitted effect of over 55% in size
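Reporter activity after DNA damage by 5-fluorouridine is monitored. Compound-treated cells incubate 16 hr at 37 °C, then ONE-Glo is added for 30 min before luminescence reading.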
KB-V1 cytotox: kills drug-selected multidrug resistant KB-V1 cells. KB-V1 MDR cells viability, CellTiter-Glo, 72 h. AID 1347076. Potency, µM (top dose mostly 46.1 µM), hits mostly cytotoxic. actives 3.4% (n = 400,000); also: % is scaled to controls: 0 for no effect and ±100 for the full control effect; nearly all actives have a fitted effect of over 60% in size
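In this primary screen, KB-V1 cells overexpressing P-gp are incubated with library compounds (lowest to highest concentration) for 72 h at 37 degrees C before a luminescent ATP viability read.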
Numbers without * were called inactive; i = inactive; ? = inconclusive; nt = no result given. In the library only some 8.1% were active in any assay of this set; here they are far more common. Calls follow the shape of the dose curve; as a rule, active = well fitted curve in the direction sought with a large enough effect; inconclusive = small, poorly fitted or top-dose-only effect, or another doubt; inactive = no such curve, though single readings can be large; an effect the other way counts as inactive or inconclusive. Potency is read from the fitted curve at half-maximal effect.

SMILES	MCF10A rereplic	SW480 rerep	KB-3-1 tox	ELG1 repair inh	KB-V1 cytotox
Cc1nc(SCC(=O)Nc2ccccc2)c2oc3ccccc3c2n1	12µM*	-7%	i	4%	i
COc1ccccc1C(=O)Nc1c[nH]c(=O)[nH]c1=O	9%	2%	i	-1%	i
CCCCNC(=O)c1ccccc1NC(=O)c1ccc2c(c1)OCO2	-4%	-74%	i	?	i
N#C/C(=C\c1ccccc1)C(=O)Nc1sc2c(c1C(N)=O)CCC2	nt	nt	i	nt	i
COc1ccccc1N1CCN(S(=O)(=O)CCNC(=O)CC2CCCCC2)CC1	11%	-6%	i	12µM*	?
COc1ccc([C@H]2CC(=O)C=C(c3cc(F)ccc3OC)C2)cc1	21µM*	?	?	-26%	?
COC(=O)c1cccc(NC(=O)/C=C/c2cccc([N+](=O)[O-])c2)c1	17%	3%	i	?	i
COc1ccc(Cn2c(/C=C/c3ccccc3)nc3ccccc32)cc1	?	?	?	?	13µM*
COc1cc(/C=C(\CC(=O)O)c2nc3ccccc3s2)ccc1OCC(=O)Nc1ccccc1F	?	-5%	i	nt	i
O=C(NCc1nnc(SCC(=O)N2CCc3ccccc32)o1)c1cccs1	0%	1%	i	5%	?
O=S(=O)(/C=C/C=C/S(=O)(=O)c1ccccc1)c1ccccc1	?	?	6.5µM*	nt	i
CCCCN(CCCC)S(=O)(=O)c1ccc(C(=O)Nc2nnc(COC)o2)cc1	?	?	?	-19%	?
COc1ccc(/C=C(\C#N)C(=O)OCC(=O)NC2CC2)cc1	0%	8%	i	-1%	i
CC(C)N(Cc1nc(COc2ccccc2)no1)Cc1nccn1C	6%	5%	i	-10%	i
Cc1cc(=O)[nH]c(SCCOc2ccc3c(c2)CCC3)n1	?	1.8µM*	i	nt	i
C/C(=N\NC(=O)COc1ccccc1[N+](=O)[O-])c1cccc(NC(=O)c2ccncc2)c1	?	-2%	i	9.2µM*	i
Cc1ccc(S(=O)(=O)N2CCC[C@H]2C(=O)Nc2ccc(F)cc2C)cc1	24%	2%	i	-26%	i
O=C(Cc1ccc(F)cc1)N1CCN(c2ccc([N+](=O)[O-])cc2)CC1	2%	2%	i	-16%	i
CCNc1nnc(CSc2nc3ccccc3s2)s1	9%	0%	i	?	i
COc1ccc(Nc2nc3ccccc3n2C)cc1	1%	-5%	i	?	i
CCC(c1nnnn1C(C)(C)CC)N(CCCN1CCOCC1)Cc1cc2cccc(C)c2[nH]c1=O (stereo not drawn)	?	30%	i	0%	i
COc1ccc(/C=N/n2c(C)nc3ccccc3c2=O)cc1OC	-8%	1%	i	6%	i
CCC(=O)c1c[nH]c(C(=O)NCc2cccnc2)c1	-1%	-6%	i	25%	i
CC(=O)Nc1ccc(Nc2nc(-c3sc(NC(C)=O)nc3C)cs2)cc1	?	5%	?	23µM*	i
Cc1cc(N2CCC(C(=O)N3CCN(c4cccc(C)c4C)CC3)CC2)n2ncnc2n1	?	4%	i	21µM*	i
SMILES	MCF10A rereplic	SW480 rerep	KB-3-1 tox	ELG1 repair inh	KB-V1 cytotox
O=C(c1ccncc1)N(Cc1cc2ccccc2[nH]c1=O)C1CCCCC1	?	12%	9.2µM*	?	?
Cc1cc(S(=O)(=O)N2CCC(N3CCCCC3)CC2)ccc1-n1cnnn1	0%	1%	i	5%	i
Cc1cccc(CN2CCN(C(=O)c3ccccc3F)CC2)c1	2%	4%	i	-28%	i
Cc1cc(N)n2ncc(-c3ccccc3)c2n1	18%	1%	i	?	i
Cc1cccc(NC(=S)N2CCC(N(C)CC3CCCO3)CC2)c1 (stereo not drawn)	2%	-1%	i	9%	i
CCOCCCNC(=O)CN1C(=O)/C(=C/c2ccccc2C)Sc2ccccc21	-2%	?	?	?	i
Cc1cc2c(cc1C)C(c1cc(Br)ccc1F)CC(=O)N2 (stereo not drawn)	7.3µM*	?	8.2µM*	?	13µM*
O=C(COC(=O)c1cc(Cl)ccc1O)NNC(=O)c1ccccc1F	-2%	0%	i	9%	i
O=C(CCCn1nnnc1CN1CCOCC1)N1CCN(c2ccccc2F)CC1	?	-7%	nt	0%	nt
O=C1N/C(=N\N=C\c2ccc3ncccc3c2)SC1Cc1ccc(SC(F)F)cc1 (stereo not drawn)	16µM*	?	i	?	?
COc1ccc(-n2cnc3ccccc32)cc1	-2%	-4%	i	8.2µM*	i
CCOCCCNC(=O)c1cc(=O)n(Cc2cccc(C)c2)c2ccccc12	?	?	?	16µM*	9.2µM*
COc1ccc2c(c1)[C@H]1[C@H](CO2)[C@H](c2ccccc2)[C@]2(C)C(=O)Nc3ccc(C)cc3C(=O)N12	21µM*	?	?	-25%	i
CCNC(=S)/C(=C(/[O-])c1ccc([N+](=O)[O-])cc1)[n+]1ccccc1	-7%	-5%	i	6%	i
COc1ccc(N2CCc3c(C)nc4c(OC)cccc4c32)cc1	?	?	4.6µM*	?	?
Oc1ccc(Cc2ccccc2)c2cccnc12	?	?	23µM*	nt	i
COC(=O)CSc1[nH]c2ccc(Br)cc2c1[N+](=O)[O-]	12µM*	6%	i	-16%	i
Cc1ccc(CNC(=O)COC(=O)Cn2nc(C)c([N+](=O)[O-])c2C)cc1	2%	2%	i	5%	i
O=C(O/N=C\c1ccc(N2CCCCC2)c([N+](=O)[O-])c1)c1cccc(Cl)c1	-2%	5%	?	13%	?
CCc1ccc(-c2cc(C(F)(F)F)n3nc(C(=O)Nc4c(C)nn(Cc5ccc(F)cc5)c4C)cc3n2)s1	?	8.2µM*	?	?	?
O=C(N/N=C/c1ccccc1)c1c(O)c2ccccc2[nH]c1=O	10%	-5%	23µM*	?	?
CC(C)[C@H](NC(=O)OC(C)(C)C)c1nnc(SCc2cccc(F)c2)o1	11%	?	i	-16%	13µM*
O=C(CSc1nnc(-c2cccnc2)n1Cc1ccco1)N1c2ccccc2Sc2ccccc21	9%	-7%	i	?	6.5µM*
CCCn1c(=O)c(C(=O)NNC(=O)c2ccccc2Cl)c(O)c2ccccc21	?	-18%	?	-12%	9.2µM*
Cc1ccccc1Nc1nc(-c2sc(NC(=O)c3ccco3)nc2C)cs1	-1%	-25%	i	?	i
COc1ccc(NC(=O)CSc2nnc(-c3ccco3)n2C)cc1	10%	3%	i	3%	i
